Data as given in PubChem BioAssay (NCI).
About 79,000 compounds went through this panel and 15% of them were active in at least one assay; those are over-represented in the sample as a whole. Values without a mark were called inactive. Activity calls are given as the source filed them. Rule as the data show it: active = growth inhibition above about 70%; inactive = the rest.

Key:
[1] = NCI Yeast Anticancer Drug Screen. Data for the rad52 strain (AID 147);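 also: 0% = growth of vehicle-treated control cultures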; conditions: S. cerevisiae rad52 mutant growth inhibition, active compounds read high
Procedure, shortened: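 Compounds are applied to a genetically defined yeast strain lacking normal DNA damage repair, and inhibition of growth is expressed relative to cultures given vehicle only.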

[2] = NCI Yeast Anticancer Drug Screen. Data for the wt1 strain (AID 149);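 also: 0% = growth of vehicle-treated wt1 cultures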; conditions: S. cerevisiae wt1 strain (SPY 50644) growth inhibition, active compounds read high
Procedure, shortened: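 Readout: yeast growth inhibition, normalised to vehicle controls, in the wt1 strain exposed to test compounds.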

[3] = NCI Yeast Anticancer Drug Screen. Data for the rad50EPP+ strain (AID 151);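 also: 0% = growth of vehicle-treated control cultures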; conditions: S. cerevisiae rad50 mutant strain, active compounds read high
Procedure, shortened: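 Compounds were applied to the rad50EPP+ yeast strain, which bears a defined DNA repair alteration, and growth inhibition was determined relative to vehicle-treated cultures.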

[4] = NCI Yeast Anticancer Drug Screen. Data for the mgt1 strain (AID 153); conditions: S. cerevisiae mgt1 mutant growth inhibition, active compounds read high
Procedure, shortened: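 Strain: mgt1 yeast, one of a set carrying defined DNA damage repair or cell cycle control alterations. Compound-treated growth compared with vehicle.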

[5] = NCI Yeast Anticancer Drug Screen. Data for the rad50 strain (AID 155);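 also: 0% = growth of vehicle-only cultures of the same strain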; conditions: S. cerevisiae rad50 strain growth inhibition, active compounds read high
Procedure, shortened: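 Compounds were tested on a yeast strain with an engineered DNA damage repair alteration; the reported value is growth inhibition normalised to vehicle treatment.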

[6] = NCI Yeast Anticancer Drug Screen. Data for the mec2-1 strain (AID 157); conditions: S. cerevisiae mec2-1 strain, active compounds read high
Procedure, shortened: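 Strain: mec2-1 (DNA repair/cell cycle alteration). Compound exposure, then growth measured; inhibition expressed relative to vehicle.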

[7] = NCI Yeast Anticancer Drug Screen. Data for the rad14 strain (AID 159);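 also: 0% = growth of vehicle-treated control cultures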; conditions: S. cerevisiae rad14 strain growth inhibition, active compounds read high
Procedure, shortened: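 Compound-treated yeast with a defined DNA-repair lesion; growth inhibition normalised to vehicle-treated cultures.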

[8] = NCI Yeast Anticancer Drug Screen. Data for the sgs1 mgt1 strain (AID 161);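 also: 0% = growth of cultures given vehicle only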; conditions: S. cerevisiae sgs1 mgt1 strain, active compounds read high
Procedure, shortened: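 Inhibition of yeast growth, normalised to vehicle-treated controls, is reported for a strain bearing genetic alterations in DNA damage repair.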

[9] = NCI Yeast Anticancer Drug Screen. Data for the CLN2oe strain (AID 163);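 also: 0% = growth of vehicle-only control cultures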; conditions: S. cerevisiae CLN2oe strain, active compounds read high
Procedure, shortened: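 Growth of a genetically modified yeast strain is measured after compound exposure and compared with cultures given vehicle alone.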

[10] = NCI Yeast Anticancer Drug Screen. Data for the cln2 rad14 strain (AID 165);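 also: 0% = growth equal to vehicle treated cultures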; conditions: S. cerevisiae cln2 rad14 strain, active compounds read high
Procedure, shortened: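 Compounds are applied to the cln2 rad14 yeast strain, and growth is then compared with that of vehicle-treated cultures to give inhibition.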

[11] = NCI Yeast Anticancer Drug Screen. Data for the bub3 strain (AID 167); conditions: S. cerevisiae bub3 mutant strain, active compounds read high
Procedure, shortened: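 Growth of a checkpoint-deficient yeast mutant is measured after compound exposure. Values represent inhibition relative to vehicle.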

[12] = NCI Yeast Anticancer Drug Screen. Data for the wt2 strain (AID 169);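 also: 0% = growth of vehicle-treated yeast cultures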; conditions: S. cerevisiae wt2 strain growth inhibition, active compounds read high
Procedure, shortened: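 This strain belongs to a panel of yeast strains with defined genetic alterations in DNA damage repair or cell cycle control. Compounds are applied, and growth inhibition is measured against vehicle-treated cultures.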

[13] = NCI Yeast Anticancer Drug Screen. Data for the mlh1 strain (AID 171);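 also: 0% = growth of vehicle-treated control cultures of the same strain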; conditions: S. cerevisiae mlh1 strain growth inhibition, active compounds read high
Procedure, shortened: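 Growth of the mutant yeast strain after compound exposure, expressed as inhibition relative to vehicle-only controls.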

[14] = NCI Yeast Anticancer Drug Screen. Data for the mlh1 rad18 strain (AID 175); conditions: S. cerevisiae mlh1 rad18 strain growth inhibition, active compounds read high
Procedure, shortened: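 Read-out is yeast growth inhibition, calculated against vehicle-only controls. The compound was applied to a strain engineered with DNA damage repair alterations.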

[15] = NCI Yeast Anticancer Drug Screen. Data for the rad18 strain (AID 177); conditions: S. cerevisiae rad18 mutant growth inhibition, active compounds read high
Procedure, shortened: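 Growth of the mutant yeast strain after compound exposure, normalised to vehicle-only cultures.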

[16] = at 5.0 µM (retest, dose inferred, filed as 0.5)
[17] = at 50.0 µM (retest, dose inferred, filed as 5.0)

Q: Which results are given for `CC[C@@]1(O)C(=O)OCc2c1cc1n(c2=O)Cc2cc3ccccc3nc2-1`?
A: growth inhibition ([1]; at 1.2 µM): 97% (active); growth inhibition ([1]; at 3.7 µM): 98% (active); growth inhibition ([1]; at 11.0 µM): 98% (active); growth inhibition ([1]; at 33.0 µM): 97% (active); growth inhibition ([1]; at 100.0 µM): 95% (active); growth inhibition ([2]; at 1.2 µM): 2%; growth inhibition ([2]; at 3.7 µM): 39%; growth inhibition ([2]; at 11.0 µM): 90% (active); growth inhibition ([2]; at 33.0 µM): 94% (active); growth inhibition ([2]; at 100.0 µM): 95% (active); growth inhibition ([3]; at 1.2 µM): 89% (active); growth inhibition ([3]; at 3.7 µM): 95% (active); growth inhibition ([3]; at 11.0 µM): 97% (active); growth inhibition ([3]; at 33.0 µM): 97% (active); growth inhibition ([3]; at 100.0 µM): 96% (active); growth inhibition ([4]; at 1.2 µM): 0%; growth inhibition ([4]; at 3.7 µM): 6%; growth inhibition ([4]; at 11.0 µM): 79% (active); growth inhibition ([4]; at 33.0 µM): 91% (active); growth inhibition ([4]; at 100.0 µM): 92% (active); growth inhibition ([5]; at 1.2 µM): 97% (active); growth inhibition ([5]; at 3.7 µM): 97% (active); growth inhibition [5, 16]: 97% (active); growth inhibition ([5]; at 11.0 µM): 96% (active); growth inhibition ([5]; at 33.0 µM): 96% (active); growth inhibition [5, 17]: 97% (active); growth inhibition ([5]; at 50.0 µM): 86.9% (active); growth inhibition ([5]; at 100.0 µM): 95% (active); growth inhibition ([6]; at 1.2 µM): 47%; growth inhibition ([6]; at 3.7 µM): 95% (active); growth inhibition [6, 16]: 73% (active); growth inhibition ([6]; at 11.0 µM): 97% (active); growth inhibition ([6]; at 33.0 µM): 98% (active); growth inhibition [6, 17]: 98% (active); growth inhibition ([6]; at 50.0 µM): 88.2% (active); growth inhibition ([6]; at 100.0 µM): 97% (active); growth inhibition ([7]; at 1.2 µM): 21%; growth inhibition ([7]; at 3.7 µM): 55%; growth inhibition ([7]; at 11.0 µM): 89% (active); growth inhibition ([7]; at 33.0 µM): 97% (active); growth inhibition ([7]; at 100.0 µM): 96% (active); growth inhibition [8, 16]: 53%; growth inhibition [8, 17]: 95% (active); growth inhibition ([8]; at 50.0 µM): 81.7% (active); growth inhibition ([9]; at 1.2 µM): 8%; growth inhibition ([9]; at 3.7 µM): 55%; growth inhibition ([9]; at 11.0 µM): 89% (active); growth inhibition ([9]; at 33.0 µM): 93% (active); growth inhibition ([9]; at 100.0 µM): 91% (active); growth inhibition [10, 16]: 14%; growth inhibition [10, 17]: 89% (active); growth inhibition ([10]; at 50.0 µM): 58%; growth inhibition ([11]; at 1.2 µM): -12%; growth inhibition ([11]; at 3.7 µM): 15%; growth inhibition [11, 16]: -16%; growth inhibition ([11]; at 11.0 µM): 90% (active); growth inhibition ([11]; at 33.0 µM): 95% (active); growth inhibition [11, 17]: 90% (active); growth inhibition ([11]; at 50.0 µM): 78.5% (active); growth inhibition ([11]; at 100.0 µM): 96% (active); growth inhibition ([12]; at 1.2 µM): 17%; growth inhibition ([12]; at 3.7 µM): 57%; growth inhibition ([12]; at 11.0 µM): 92% (active); growth inhibition ([12]; at 33.0 µM): 97% (active); growth inhibition ([12]; at 100.0 µM): 96% (active); growth inhibition ([13]; at 1.2 µM): -2%; growth inhibition ([13]; at 3.7 µM): 35%; growth inhibition ([13]; at 11.0 µM): 84% (active); growth inhibition ([13]; at 33.0 µM): 93% (active); growth inhibition ([13]; at 100.0 µM): 93% (active); growth inhibition [14, 16]: 39%; growth inhibition [14, 17]: 93% (active); growth inhibition ([14]; at 50.0 µM): 81.7% (active); growth inhibition ([15]; at 1.2 µM): -6%; growth inhibition ([15]; at 3.7 µM): 20%; growth inhibition ([15]; at 11.0 µM): 89% (active); growth inhibition ([15]; at 33.0 µM): 93% (active); growth inhibition ([15]; at 100.0 µM): 94% (active)
